Source: PMC4336329 (PLoS ONE, 2015)
Hit rate of the full screen: of about 310,000 compounds, about 14,000 (4.5%) showed an effect of 50% or more. Effects have a minus sign here. What follows is part of a selection rich in strong results, with near analogues and random picks from the rest.

Target: human ether-à-go-go-related gene (hERG) potassium channel (human, UniProt Q12809)
Experiment: primary screen, population patch clamp on CHO cells stably expressing hERG; higher = less effect of the substance
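Further: peak tail current of the secondary pulse compared with the same well before compound.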

Sequence of human ether-à-go-go-related gene (hERG) potassium channel (Q12809 whole entry, looked up): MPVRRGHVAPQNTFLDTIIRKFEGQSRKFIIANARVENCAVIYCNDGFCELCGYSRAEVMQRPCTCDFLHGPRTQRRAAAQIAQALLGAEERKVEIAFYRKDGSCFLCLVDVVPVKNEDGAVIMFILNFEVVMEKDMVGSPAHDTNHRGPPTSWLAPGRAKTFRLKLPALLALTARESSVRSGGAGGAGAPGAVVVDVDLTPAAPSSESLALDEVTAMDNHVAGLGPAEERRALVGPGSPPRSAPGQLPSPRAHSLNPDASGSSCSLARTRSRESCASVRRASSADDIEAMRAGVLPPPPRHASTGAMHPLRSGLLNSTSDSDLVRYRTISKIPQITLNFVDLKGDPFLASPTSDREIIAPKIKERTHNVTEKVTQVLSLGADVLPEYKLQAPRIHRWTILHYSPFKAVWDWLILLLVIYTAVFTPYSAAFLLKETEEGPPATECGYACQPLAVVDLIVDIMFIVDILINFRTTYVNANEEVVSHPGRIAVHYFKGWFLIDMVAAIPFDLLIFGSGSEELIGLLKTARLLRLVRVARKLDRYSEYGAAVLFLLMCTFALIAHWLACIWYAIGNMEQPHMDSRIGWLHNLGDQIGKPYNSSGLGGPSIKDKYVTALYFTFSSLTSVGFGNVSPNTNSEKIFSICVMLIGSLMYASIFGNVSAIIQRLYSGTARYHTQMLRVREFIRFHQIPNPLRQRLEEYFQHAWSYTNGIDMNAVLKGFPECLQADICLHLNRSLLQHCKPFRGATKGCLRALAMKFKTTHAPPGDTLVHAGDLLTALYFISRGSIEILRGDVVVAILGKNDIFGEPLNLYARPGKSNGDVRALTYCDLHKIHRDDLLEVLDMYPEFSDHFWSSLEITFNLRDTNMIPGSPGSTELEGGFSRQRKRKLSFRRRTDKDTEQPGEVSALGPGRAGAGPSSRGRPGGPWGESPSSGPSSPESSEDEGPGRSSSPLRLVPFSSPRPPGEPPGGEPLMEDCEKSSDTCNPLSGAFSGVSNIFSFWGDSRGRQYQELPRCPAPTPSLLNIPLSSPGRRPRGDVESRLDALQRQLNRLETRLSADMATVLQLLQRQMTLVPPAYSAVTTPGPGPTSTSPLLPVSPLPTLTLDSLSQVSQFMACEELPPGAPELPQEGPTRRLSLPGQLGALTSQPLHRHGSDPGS

Row | SMILES | hERG current change (%, negative = inhibition) at 10uM [%]
1 | COC(=O)N/N=C(\C)c1ccccc1OC(F)F | 1.52
2 | CC(C)Cn1c(N)c(C(=O)CSc2nc3ccccc3c(=O)n2CCCN2CCOCC2)c(=O)n(C)c1=O | -22.2
3 | O=C(c1ccco1)N1CCN(Cc2cc(=O)c(OCc3ccc([N+](=O)[O-])cc3)co2)CC1 | -76.2
4 | COc1ccnc2c1c(=O)n(Cc1ccc(F)cc1)c(=O)n2C | -6.22
5 | COc1ccccc1N1CCN(Cc2c(F)cccc2F)CC1 | -18
6 | CC(NC(=O)COC(=O)c1ccc(CO)cc1)C1CC2CCC1C2 (stereo not drawn) | 7.65
7 | COc1ccc(OCC(=O)N2CCN(c3nnc(-c4ccccc4)c4ccccc34)CC2)cc1 | -64.4
8 | O=C(c1ccccc1F)N1CCC(N2CCCCCC2)CC1 | -10.3
9 | COc1ccc(CCN2C(=O)C3C4CC(C5C(C(=O)N/N=C\c6ccc(Cl)cc6)=NOC45)C3C2=O)cc1OC (stereo not drawn) | -67.7
10 | CC(C)(C)C(=O)N1N=C(c2ccc(NS(C)(=O)=O)cc2)CC1c1cccs1 (stereo not drawn) | -18.6
11 | CC(C)(O)[C@H]1Cc2cc3ccc(=O)oc3cc2O1 | 21.2
12 | O=C(CN1CCN(Cc2ccc3c(c2)OCO3)CC1)N1CCc2[nH]c3ccc(F)cc3c2C1 | -62.8
13 | Cc1c(C(=O)NCc2cccnc2)sc2nc(-c3ccccc3)cn12 | -55.2
14 | Cc1csc(NC(=O)c2nc(-c3ccccc3)n(-c3ccccc3)n2)n1 | -79.2
15 | CCCCCN(C(=O)CN1CCC(Cc2ccccc2)CC1)c1c(N)n(CCCC)c(=O)[nH]c1=O | -48.1
16 | COCCCN(C(=S)Nc1cccc(Cl)c1)C(C)c1ccncc1 (stereo not drawn) | -17.3
17 | COc1ccc(C(=O)Nc2ccccc2)cc1NC(=O)c1ccc([N+](=O)[O-])cc1 | -56.8
18 | COc1ccc(CCC(=O)N2CCN(C3CCCCC3)CC2)cc1 | -69.1
19 | COC(=O)C1=C(c2ccc(C(C)=O)cc2)C[C@@H]2CC[C@H]1N2C(=O)NCc1ccc(C(F)(F)F)cc1 | 30
20 | COCC(=O)Nc1nc2n(n1)C(c1ccccc1)CC(c1ccc(OC)cc1)N2 (stereo not drawn) | -3.73
21 | COc1ccc(-n2nc3c(c2NC(=O)c2ccc(Br)o2)CS(=O)(=O)C3)cc1 | -16.4
22 | CCOC(=O)c1c(C)[nH]c(C)c1S(=O)(=O)NCC1CCN(Cc2ccc(C)cc2)CC1 | -60.2
23 | Cc1sc2ncnc(SCC(=O)N3CCCC3)c2c1C | 2.1

Row | SMILES | hERG current change (%, negative = inhibition) at 10uM [%]
24 | COc1ccc(/C=C(\NC(=O)c2ccco2)C(=O)NCCc2nc3ccccc3[nH]2)cc1 | -42.6
25 | S=C(NCC(c1ccco1)N1CCCC1)Nc1ccccc1 (stereo not drawn) | -28.9
26 | Cc1csc(NC(=O)c2sccc2C)n1 | 12.7
27 | Clc1ccc(C2CC(c3ccccc3)Nc3ncnn32)cc1 (stereo not drawn) | -64.4
28 | Cc1cccc(Cc2nnc(CCC(=O)N(C)C3CCOC3)o2)c1 (stereo not drawn) | 18.6
29 | O=C(NCCNCc1ccc(F)cc1)c1ccco1.O=C(O)C(=O)O | 9.99
30 | Cc1ccc(C)c(Cn2nnc3c(=O)[nH]c(C4CCCN(C(=O)c5ccco5)C4)nc32)c1 (stereo not drawn) | -38.3
31 | Cc1ccc(S(=O)(=O)c2c(C)nn(C(C)(C)C)c2OC(=O)c2ccc(Br)o2)cc1 | 7.32
32 | Cc1nnc(SCC(=O)NCc2cccs2)n1-c1ccccc1 | 1.68
33 | CC1(C)CC(=O)C2=C(C1)OC(/N=C/N1CCOCC1)=C(C#N)C2c1ccccc1 (stereo not drawn) | -11
34 | CN(C)c1ccc(/C=C(\NC(=O)c2ccccc2)C(=O)NCc2cccnc2)cc1 | -18.9
35 | Cc1ccc(-n2c(O)c(/C=N/NC(=O)c3ccncc3)c(=O)[nH]c2=O)cc1C | 9.71
36 | Cc1ccc(N(C)S(=O)(=O)c2ccc3[nH]cc(C(=O)NCCCN4CCOCC4)c(=O)c3c2)cc1C | -16.5
37 | O=C(CSc1ccc([N+](=O)[O-])cc1)NCC1CCCCC1 | -15
38 | CC(C)CNC(=S)N(CCN(C)C)Cc1cc2cc3c(cc2[nH]c1=O)OCO3 | 0.354
39 | O=C(CNS(=O)(=O)c1ccc(Br)cc1)N1CCN(Cc2ccccc2)CC1 | -17.2
40 | CC(C)Cn1c(SCC(=O)N2CCN(S(=O)(=O)c3ccccc3)CC2)nc2ccccc21 | 0.539
41 | CCCCn1c(SCC(=O)c2ccccc2)nc2ccsc2c1=O | 1.38
42 | CCCC(=O)C1C(=O)CC(C)(C)C(c2cc(C)no2)C1=O (stereo not drawn) | -6.76
43 | Clc1cc(Br)ccc1OCCOCCN1CCCC1.O=C(O)C(=O)O | -57.1
44 | Cc1ccc(C(C)C)c(Oc2nnnn2-c2ccccc2)c1 | 14.2
45 | COCCCNC(=S)N1CCC(NC(=O)c2ccco2)CC1 | -4.82
